Data from PubChem BioAssay AID1159580 (chemical genetic matrix, 2015).
Values joined by “and” are separate entries in the source; they are usually repeats but may differ in a detail not shown here. Equal entries are not always repeated. Hit rate of the full screen: of about 5,500 compounds, about 2,000 (36%) were called active. About 18% were inconclusive and are not listed. Cut-off read from the data, not from the text of the source: active = normalized growth mostly below about 0.91 (no sharp cut-off); inconclusive = no clear call, values can overlap the other calls; inactive = mostly above about 0.92. The list shows a part of the results.

Test: chemical genetic growth profiling, strain panel (AID 1159580);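 note: tested at 20 µM; growth read once vehicle control cultures reached saturation at 30 °C; 1 = growth at the plate median or of vehicle wells; lower values mean less growth of the strain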
Conditions: S. cerevisiae deletion strains, growth OD

Measured: normalized growth

C[C@H]1O[C@@H](O[C@H]2[C@@H](O)C[C@H](O[C@H]3[C@@H](O)C[C@H](O[C@H]4CC[C@]5(C)C6C[C@@H](O)[C@]7(C)[C@@H](C8=CC(=O)OC8)CC[C@]7(O)C6CC[C@@H]5C4)O[C@@H]3C)O[C@@H]2C)C[C@H](O)[C@@H]1O (stereo partly drawn)
inactive: locus YAL013W, strain DEP1, active compounds read low 0.992 | locus YAL021C, strain ccr4, active compounds read low 0.982 | locus YAL026C, strain drs2, active compounds read low 1.01 | locus YAL030W, strain snc1, active compounds read low 0.991 | locus YBL061C, strain skt5, active compounds read low 0.99 | locus YBR009C, strain hhf1, active compounds read low 1.08 | locus YBR021W, strain FUR4, active compounds read low 1.01 | locus YBR023C, strain chs3, active compounds read low 0.994 | locus YBR171W, strain sec66, active compounds read low 0.984 | locus YBR229C, strain ROT2, active compounds read low 1 | locus YBR231C, strain swc5, active compounds read low 0.989 | locus YBR279W, strain paf1, active compounds read low 0.996 | locus YCL011C, strain gbp2, active compounds read low 0.967 | locus YCL016C, strain dcc1, active compounds read low 0.992 | locus YCL029C, strain bik1, active compounds read low 0.977 | locus YCL061C, strain MRC1, active compounds read low 1.01 | locus YCL069W, strain vba3, active compounds read low 0.991 | locus YCR088W, strain abp1, active compounds read low 0.997 | locus YDL005C, strain med2, active compounds read low 0.98 | locus YDL035C, strain GPR1, active compounds read low 0.987 | locus YDL040C, strain nat1, active compounds read low 0.999 | locus YDL074C, strain BRE1, active compounds read low 0.982 | locus YDL101C, strain DUN1, active compounds read low 1.01 | locus YDL134C, strain PPH21, active compounds read low 1.03 | locus YDL185W, strain tfp1, active compounds read low 0.955 | locus YDL192W, strain arf1, active compounds read low 0.983 | locus YDR001C, strain nth1, active compounds read low 0.982 | locus YDR069C, strain doa4, active compounds read low 0.996 | locus YDR101C, strain arx1, active compounds read low 0.982 | locus YDR137W, strain rgp1, active compounds read low 0.978 | locus YDR150W, strain NUM1, active compounds read low 0.991 | locus YDR159W, strain sac3, active compounds read low 1.02 | locus YDR162C, strain NBP2, active compounds read low 1.03 | locus YDR195W, strain ref2 0.987 | locus YDR297W, strain sur2, active compounds read low 0.987 | locus YDR318W, strain mcm21, active compounds read low 1 | locus YDR334W, strain swr1, active compounds read low 0.957 | locus YDR335W, strain msn5, active compounds read low 0.98 | locus YDR388W, active compounds read low 0.984 | locus YDR392W, strain spt3, active compounds read low 0.975 | locus YDR502C, strain sam2, active compounds read low 1.01 | locus YEL003W, strain gim4, active compounds read low 0.997 | locus YEL037C, strain rad23, active compounds read low 1 | locus YEL061C, strain CIN8 (second series), active compounds read low 0.992 | locus YEL061C, strain CIN8, active compounds read low 1 | locus YER015W, strain faa2, active compounds read low 1.01 | locus YER016W, strain bim1, active compounds read low 0.987 | locus YER110C, active compounds read low 0.961 | locus YER111C, strain swi4, active compounds read low 1.01 | locus YER155C, strain BEM2 (second series), active compounds read low 1.04 | locus YER155C, strain BEM2, active compounds read low 0.986 | locus YER167W, strain BCK2, active compounds read low 0.992 | locus YFR010W, strain ubp6, active compounds read low 1 | locus YGL078C, strain dbp3, active compounds read low 1 | locus YGL086W, strain mad1, active compounds read low 0.969 | locus YGL167C, strain pmr1, active compounds read low 0.998 | locus YGL173C, strain kem1, active compounds read low 0.981 | locus YGL227W, strain vid30, active compounds read low 0.99 | locus YGL240W, strain doc1, active compounds read low 0.973 | locus YGL248W, strain PDE1, active compounds read low 1.02 | locus YGL253W, strain hxk2, active compounds read low 0.957 | locus YGR135W, strain pre9, active compounds read low 1.01 | locus YGR252W, strain gcn5, active compounds read low 1.09 | locus YHR013C, strain ard1, active compounds read low 0.977 | locus YHR027C, strain rpn1, active compounds read low 0.976 | locus YHR030C, strain SLT2, active compounds read low 0.983 and 1.05 | locus YHR079C, strain IRE1 (second series), active compounds read low 0.982 | locus YHR079C, strain IRE1, active compounds read low 1.06 | locus YHR094C, strain hxt1, active compounds read low 0.973 | locus YHR129C, strain ARP1, active compounds read low 0.993 | locus YHR142W, strain chs7, active compounds read low 0.964 | locus YHR200W, strain rpn10, active compounds read low 0.97 | locus YIL066C, strain RNR3, active compounds read low 1 | locus YIL073C, strain SPO22, active compounds read low 0.937 | locus YIL125W, strain kgd1, active compounds read low 0.941 | locus YIR030C, strain dcg1, active compounds read low 0.99 | locus YJL092W, strain hpr5, active compounds read low 0.996 | locus YJL095W, strain BCK1 (second series), active compounds read low 0.976 | locus YJL095W, strain BCK1, active compounds read low 1.02 and 1.06 | locus YJL115W, strain asf1, active compounds read low 0.984 | locus YJL129C, strain trk1, active compounds read low 0.979 | locus YJL134W, strain LCB3, active compounds read low 0.985 | locus YJL154C, strain vps35, active compounds read low 0.977 | locus YJL164C, strain tpk1, active compounds read low 1.02 | locus YJL166W, strain qcr8, active compounds read low 0.939 | locus YJL168C, strain set2, active compounds read low 0.998 | locus YJL187C, strain SWE1 (second series), active compounds read low 1.02 | locus YJL187C, strain SWE1, active compounds read low 0.993
